High-throughput results from PubChem BioAssay.
VP16 counter: Gal4-VP16 reporter inhibition counter-screen | 310,000 tested, 3.5% active | Potency, µM (titrated, usually from 53.6 µM), most hits filed as inhibitors | Drosophila S2 Gal4-VP16 UAS-luciferase, luminescence, 20 h;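 also: Gal4-VP16 expression switched on by copper sulfate through the metallothionein promoter; nearly all actives have a fitted effect of over 50% in size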
HepG2 viability: kills HepG2 cells in TGF-b inhibitor counter-screen; 410,000 tested, 0.76% active; Potency, µM (highest dose often 46.1 µM), hits mostly cytotoxic; HepG2 CAGA-GFP viability, ATP luminescence, 18 h
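HepG2 CAGA-GFP cells (1000/well, DMEM with 1% FBS) received compound, then TGF-beta at 500 pg/mL final, and were incubated 18 hours at 37 degrees C. Viability was read by CellTiter-Glo luminescence. Media-only wells were set as complete cell-killing and DMSO as no toxicity.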
TGFb SMAD3 inh: blocks TGF-b signaling. HepG2 CAGA-GFP TGF-b/SMAD3 reporter, GFP fluorescence, 18 h; TGF-beta stimulated, 500 pg/mL final. Potency, µM (titrated, usually from 46.1 µM), usual class: inhibitors. 410,000 tested, 1.2% active; also: nearly all actives have a fitted effect of over 65% in size
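Using HEPG2 CAGA-GFP reporter cells at 1000 cells/well, we pinned test compounds, stimulated with recombinant TGF-beta (500 pg/mL final) and measured total well GFP after 18 h.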
S2 tox: cell viability loss in ATXN counter-screen. 400,000 tested, 0.49% active. S2 cells (HEK-293 line with an ATXN2-luciferase reporter) viability, CellTiter-Fluor protease fluorescence, 24 h. Potency, µM (titrated, usually from 56.7 µM), most hits filed as cytotoxic; also: nearly all actives have a fitted effect of over 40% in size
RORg inh: inhibitors of mouse ROR gamma transcriptional activity | 310,000 tested, 5.4% active | AID 2551 | Potency, µM (highest dose often 53.6 µM), usual class: inhibitors | Drosophila S2 Gal4-RORgamma UAS-luciferase reporter, 20 h | P51450; also: nearly all actives have a fitted effect of over 60% in size
Target sequence (P51450 whole entry, looked up, the tested form may be a part): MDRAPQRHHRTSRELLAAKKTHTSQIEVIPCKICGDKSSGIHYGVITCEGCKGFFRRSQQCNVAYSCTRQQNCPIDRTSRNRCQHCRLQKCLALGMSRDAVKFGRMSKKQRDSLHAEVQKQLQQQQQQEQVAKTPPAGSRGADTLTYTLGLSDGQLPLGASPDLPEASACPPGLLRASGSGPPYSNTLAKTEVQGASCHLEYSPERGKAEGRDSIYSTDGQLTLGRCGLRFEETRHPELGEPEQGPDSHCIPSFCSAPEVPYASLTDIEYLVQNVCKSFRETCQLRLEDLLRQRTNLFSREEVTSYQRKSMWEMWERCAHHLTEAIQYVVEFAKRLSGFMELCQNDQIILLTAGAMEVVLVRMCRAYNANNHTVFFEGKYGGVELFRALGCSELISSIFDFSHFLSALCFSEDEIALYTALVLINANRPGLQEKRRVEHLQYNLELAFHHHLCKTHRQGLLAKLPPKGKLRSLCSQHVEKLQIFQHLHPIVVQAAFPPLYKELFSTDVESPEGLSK
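Using a luciferase readout, inhibitors were identified by reduced reporter activity in Drosophila cells coexpressing a copper-inducible Gal4–ROR gamma fusion and UAS-driven Photinus luciferase, incubated 20 hr after 700 uM copper sulfate.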
ATXN2 expr inh: inhibitors of ATXN2 expression | 360,000 tested, 0.72% active | Potency, µM (highest dose often 57 µM), usual class: inhibitors | HEK-293 ATXN2-luciferase reporter, luminescence, 24 h; also: nearly all actives have a fitted effect of over 55% in size
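qHTS (up to 57 uM final) was run with 24 h compound exposure of reporter cells at 37 °C. Each well was multiplexed: SteadyGlo luminescence measured ATXN2-luciferase expression after a fluorogenic Gly-Phe-AFC viability readout (25 uM final).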
Hits are given with their value; [ ] = dose if it differs, or a comment. Sampled rows, rich in hits. Any-hit rate of the full collection: about 6.3%. Calls follow the shape of the dose curve; as a rule, active = well fitted curve in the direction sought with a large enough effect; inconclusive = small, poorly fitted or top-dose-only effect, or another doubt; inactive = no such curve, though single readings can be large; an effect the other way counts as inactive or inconclusive.

What do the screens show for `CCCc1cc(C(=O)Cc2ccc(F)cc2)c(O)cc1O`?
VP16 counter: inconclusive; HepG2 viability: inactive; TGFb SMAD3 inh: inconclusive; S2 tox: inconclusive; RORg inh: 11µM; ATXN2 expr inh: inactive

What do the screens show for `Oc1c(C(c2cccs2)N2CCN(c3ccccc3)CC2)ccc2cccnc12` (centres undefined)?
VP16 counter: 7.9µM; RORg inh: 5µM

Results for COc1ccc(C(=O)O/N=C(\N)Cc2ccc(Cl)c(Cl)c2)cc1OC ?
VP16 counter: 6.3µM; HepG2 viability: inactive; TGFb SMAD3 inh: inconclusive; RORg inh: inconclusive; ATXN2 expr inh: inconclusive

Results for Clc1ccc(-c2nnc(-c3ccccc3)o2)c(Cl)c1 ?
VP16 counter: inconclusive; HepG2 viability: inactive; TGFb SMAD3 inh: inactive; S2 tox: inconclusive; RORg inh: inactive; ATXN2 expr inh: inactive

What do the screens show for `CCNC(=S)N=Nc1c(O)[nH]c2ccc(C(C)C)cc12`?
VP16 counter: 7.1µM; HepG2 viability: inactive; TGFb SMAD3 inh: inactive; S2 tox: inactive; RORg inh: 2.8µM; ATXN2 expr inh: inactive

Results for CO[C@H]1COC(=O)CCC[C@H](C)[C@H](OC)COC(=O)C/C=C\[C@@H]1C ?
VP16 counter: inactive[10 µM]; RORg inh: inactive[10 µM]

Results for CCOc1cccc(C(=O)NC(=S)Nc2ccc3c(c2)OCCO3)c1 ?
VP16 counter: inactive; HepG2 viability: inactive; TGFb SMAD3 inh: inactive; S2 tox: inconclusive; RORg inh: 7.94µM; ATXN2 expr inh: inactive

Results for O=c1c2ccccc2nc(N2CCN(c3cccc(Cl)c3)CC2)n1-c1ccccc1 ?
HepG2 viability: inactive; TGFb SMAD3 inh: 7.1µM

Results for O=C(CN1CCCC1)Nc1nc(-c2ccc(Cl)cc2)cs1 ?
HepG2 viability: inactive; TGFb SMAD3 inh: inactive; S2 tox: inactive; ATXN2 expr inh: inactive

What do the screens show for `CC1CCCCN1S(=O)(=O)c1ccc(C(=O)Nc2nnc(-c3ccncc3)o2)cc1` (centres undefined)?
VP16 counter: inactive; HepG2 viability: inactive; TGFb SMAD3 inh: inconclusive; S2 tox: inactive; RORg inh: inactive; ATXN2 expr inh: inconclusive

Results for Cc1ccsc1C(=O)N/N=C/C=C/c1ccccc1[N+](=O)[O-] ?
VP16 counter: 5.62µM; HepG2 viability: inactive; TGFb SMAD3 inh: inactive; S2 tox: inactive; RORg inh: 5.62µM; ATXN2 expr inh: inactive

Results for COc1ccccc1CNc1nc(NCc2ccccc2)nc2ccsc12 ?
HepG2 viability: inactive; TGFb SMAD3 inh: 18µM; S2 tox: inconclusive; ATXN2 expr inh: inconclusive

Results for CN(C)c1ccc(S(=O)(=O)N2CCCCC2)cc1NC(=O)CCNC(=O)c1ccco1 ?
HepG2 viability: inactive; TGFb SMAD3 inh: inactive; S2 tox: inactive

What do the screens show for `COc1ccc(C2CC(=O)C=C3c4ccc(OC)cc4CCC32)cc1` (centres undefined)?
HepG2 viability: inactive; TGFb SMAD3 inh: inactive; S2 tox: inactive

Results for Cc1ccc(Nc2nc(CSc3nnc(-c4cccnc4)n3-c3ccccc3C)cs2)cc1 ?
VP16 counter: inconclusive; HepG2 viability: inactive; TGFb SMAD3 inh: inactive; S2 tox: inactive; RORg inh: 5µM; ATXN2 expr inh: inactive

How did COc1cc(Nc2nc3ccccc3nc2NS(=O)(=O)c2ccc([N+](=O)[O-])cc2)cc(OC)c1OC do in these assays?
VP16 counter: 5.01µM; HepG2 viability: inactive; TGFb SMAD3 inh: inconclusive; S2 tox: inconclusive; RORg inh: 4.47µM; ATXN2 expr inh: inactive

Results for CCN(CC(=O)Nc1cc(Cl)ccc1-n1cncn1)Cc1nc2ccccc2c(=O)[nH]1 ?
HepG2 viability: inactive; TGFb SMAD3 inh: inactive; S2 tox: inactive; ATXN2 expr inh: inactive

How did CC(C)(OCc1nn(Cc2ccccc2)c2ccccc12)C(=O)O do in these assays?
ATXN2 expr inh: inactive
